# From PubChem BioAssay
# CYP2C9 inh: blockers of cytochrome P450 2C9 activity – biochemical, luminescence, ADME assay, primary screen; AID 777, 2007; inhibition, % at 5 µM; P11712; actives 20% (n = 96,000); CYP2C9 Supersomes, luciferin-H conversion;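 active means blocking of liver enzyme CYP2C9 beyond about 50% at 5 µM, limit read from the data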
# Target sequence (P11712 whole entry, looked up): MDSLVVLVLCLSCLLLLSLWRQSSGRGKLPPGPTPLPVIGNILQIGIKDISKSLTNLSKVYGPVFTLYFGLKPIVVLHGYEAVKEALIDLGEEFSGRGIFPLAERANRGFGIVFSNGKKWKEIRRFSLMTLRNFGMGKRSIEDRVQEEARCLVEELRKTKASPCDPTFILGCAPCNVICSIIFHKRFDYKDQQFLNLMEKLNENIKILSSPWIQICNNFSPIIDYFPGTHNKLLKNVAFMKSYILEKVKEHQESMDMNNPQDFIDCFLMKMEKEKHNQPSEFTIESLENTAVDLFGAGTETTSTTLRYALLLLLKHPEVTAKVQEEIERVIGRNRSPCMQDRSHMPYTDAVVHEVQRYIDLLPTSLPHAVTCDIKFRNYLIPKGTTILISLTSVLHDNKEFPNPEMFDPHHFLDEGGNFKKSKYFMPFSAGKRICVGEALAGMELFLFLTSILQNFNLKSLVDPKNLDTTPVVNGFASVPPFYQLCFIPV
# CYP2C19 act: human CYP2C19 activators, primary screen, biochemical, luminescence; Cytochrome P450 2C19 (Homo sapiens), P33261; recombinant CYP2C19, luciferin-H EGE luminescence; hits give high values; 0 = fully inhibited enzyme, 1 = untreated enzyme; activation factor at 5 µM; 96,000 tested, under 10 active;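 active means activation factor of at least 2 at 5 µM in the primary screen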;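 further: 0 = wells with 2.5 mM tranylcypromine and 1 = vehicle-only wells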
# CYP2C19 inhib: blockers of cytochrome P450 2C19 activity – biochemical, luminescence, ADME assay, primary screen; CYP2C19 Supersomes, luciferin-H EGE luminescence, 30 min; actives 21% (n = 96,000); inhibition, % at 5 µM; P33261;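 active means CYP2C19 inhibition above a set limit at 5 µM in the primary screen, cut at about 50% in these data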;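 further: plate controls were negative control wells for no effect and 2.5 mM tranylcypromine positive control for full effect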
# CYP2C9 act: human CYP2C9 activators, primary screen, biochemical, luminescence. Cytochrome P450 2C9 (Homo sapiens), P11712. recombinant CYP2C9, luciferin-H conversion; hits give high values; factor 1 = untreated enzyme, 0 = blocked. activation factor at 5 µM. actives 1.4% (n = 96,000);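 active means activation factor of 2 or more for CYP2C9 at a 5 µM dose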;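 further: 0 = sulfaphenazole-blocked wells and 1 = vehicle-only wells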
# The depositor's hits bear a star. Rows were chosen to be rich in hits. Some 31% of all compounds tested hit in one or more screens of this group.
SMILES,CYP2C9 inh,CYP2C19 act,CYP2C19 inhib,CYP2C9 act
COc1ccc(N2C(C)=CS/C2=C(/C#N)c2nnc(N3CCOCC3)n2-c2ccccc2)cc1,16,0.8,17,0.8
COc1cccc(CSc2nnc(-c3ccc(F)cc3)o2)c1,-21,0.8,17,1.2
C=CCN(CC=C)C(=S)NC(=O)c1ccc(-c2ccccc2)cc1,-26,1,-4,1.3
COc1ccc(CCCc2nnc(SCC(=O)Nc3cccc(C)c3)o2)cc1,64*,0.5,54*,0.4
CCOC(=O)c1c(NC(=O)Cc2cccs2)sc(C(=O)NC2CCCCC2)c1C,71*,0.7,33,0.3
CN(CC(=O)Nc1ccc2c(c1)OCCO2)S(=O)(=O)c1cccc2cccnc12,94*,0.2,78*,0.1
Cc1ccc(C(=O)NCCc2ccncc2)cc1,29,0.5,51*,0.7
Cn1c(=O)n(Cc2ccccc2)c(=O)c2c1nc(NCC1CCCO1)n2Cc1ccccc1 (stereo not drawn),66*,1,3,0.3
Cn1cc(SCC(=O)N2CCOCC2)c2ccccc21,-25,0.1,90*,1.3
OC(COc1ccc2ccccc2c1)CN1CCN(c2ccc(F)cc2)CC1 (stereo not drawn),-2,0.5,51*,1
CCN(C(=O)CN1CCN(c2ccc(OC)cc2)CC1)c1c(N)n(Cc2ccccc2)c(=O)[nH]c1=O,-5,1.2,-16,1
O=C(NC(NCCCN1CCOCC1)(C(F)(F)F)C(F)(F)F)C1CCCCC1,2,0.9,7,1
Cc1nn(C(=O)c2cccnc2)c(C)c1Sc1ccc(Br)cc1,29,0.3,70*,0.7
COc1ccc(OCCOC(=O)c2cccs2)cc1,73*,0.2,84*,0.3
Cc1cc(C)c(S(=O)(=O)N(C)CC(=O)NC2CCCC2)c(C)c1,-124,0.2,80*,2.2*
Cc1noc(C)c1COc1ccc(C(=O)NCc2ccccn2)cc1,-16,1.1,-13,1.2
C=CCN1C(=O)C2C(C(=O)NC3CCCCC3)C3C=CC2(O3)C1C(=O)NC1CCCC1 (stereo not drawn),-14,1.1,-11,1.1
C=CCn1c(Cc2cccs2)nnc1SCC(=O)Nc1ccc(OC)c(OC)c1,9,0.8,16,0.9
COc1ccc(CCNC(=O)c2cc(-c3ccc(C)c(C)c3O)n[nH]2)cc1OC,10,0.7,26,0.9
CCc1ccc(N2CC(C(=O)NCc3ccc4c(c3)OCO4)CC2=O)cc1 (stereo not drawn),4,0.9,8,1
COC(=O)c1ccccc1NC(=O)C1CCCN(S(=O)(=O)c2ccc(F)cc2)C1 (stereo not drawn),80*,0.1,90*,0.2
CN1CCN(c2ccc([N+](=O)[O-])cc2C(=O)c2ccc(Cl)cc2)CC1,14,0.4,58*,0.9
CCOc1ccccc1C1CC(=O)Nc2cc3c(cc21)OCCO3 (stereo not drawn),69*,0.5,54*,0.3
O=C(CCc1ccccc1)c1ccc2c(c1)OCCCO2,16,1,-2,0.8
COc1cnc(-c2ccccn2)nc1Oc1ccc(Cl)c2ccccc12,-7,0.6,38,1.1
SMILES,CYP2C9 inh,CYP2C19 act,CYP2C19 inhib,CYP2C9 act
Cc1ccc(S(=O)(=O)Cc2ccc(C(=O)O)o2)cc1,37,1,-3,0.6
CSc1nsc(SC)c1C(=O)N1CCN(S(=O)(=O)c2ccc(C)cc2)C1C (stereo not drawn),74*,0.6,42,0.3
O=C(Nc1ccc(N2CCCCC2)c(Cl)c1)c1ccc(N2CCOCC2)c([N+](=O)[O-])c1,42,0.5,52*,0.6
COc1ccc(OCC(=O)Nc2ccc(C)cc2)cc1,52*,0.2,82*,0.5
CCCCNC(=O)c1onc(CSc2ccc(F)cc2)c1C(=O)O,58*,0.9,6,0.4
CCOC(=O)C1CSC(CC(=O)Nc2ccc(Cl)cc2)C(=O)N1 (stereo not drawn),-102,0.6,42,2*
CCCN1CCN(CCCNC(=O)CCNC(=O)Cn2ccc3ccccc3c2=O)CC1,-10,1.2,-17,1.1
CCOC(=O)CSc1nc2ccsc2c(=O)n1C1CCN(C(=O)OCC)CC1,62*,0.6,42,0.4
CC(NC(=O)Nc1ccccc1C(F)(F)F)C1CCCO1 (stereo not drawn),4,1,-3,1
CC1CCCN(c2ccc(C(=O)NCC3CCCO3)cn2)C1 (stereo not drawn),-5,1,-3,1.1
Cc1ccccc1C(=O)Nc1ccc(N2CCOCC2)nc1,0,0.8,20,1
O=C(CSc1nnnn1-c1ccccc1)N1CCc2ccccc2C1,15,0.4,65*,0.8
CCCCOC(=O)Nc1cccc(C(C)=O)c1,25,0.7,34,0.7
COc1ccc2cc(CCNC(=O)c3c(-c4ccccc4Cl)noc3C)c(=O)[nH]c2c1,67*,0.6,43,0.3
COc1ccc(C(c2nnnn2C2CCCC2)N2CCc3ccccc3C2)cc1OC (stereo not drawn),29,0.5,47,0.7
Cc1cc(C(=O)OCC(=O)c2ccc3c(c2)NC(=O)CO3)c2ccccc2n1,-62,0.8,22,1.6
Cc1ccccc1COc1ccc(/C(O)=C2/C(=O)C(=O)N(CCCn3ccnc3)C2c2ccco2)cc1 (stereo not drawn),95*,0.2,75*,0
O=[N+]([O-])c1ccc(N2CCN(CCO)CC2)cc1Sc1nc2ccccc2[nH]1,56*,0.6,37,0.4
Cn1c(=O)oc2cc(S(=O)(=O)N3CCN(Cc4ccc5c(c4)OCO5)CC3)ccc21,30,0.7,25,0.7
CC(C)(C)c1ccc(Cn2nnc3c(=O)[nH]c(C4CCCN(C(=O)Cc5cccs5)C4)nc32)cc1 (stereo not drawn),57*,0.7,28,0.4
CC(=O)c1cccc(NC=C2C(=O)OC3(CCCCC3)OC2=O)c1,5,0.9,9,1
O=C(COC(=O)c1cccs1)NCc1ccc2c(c1)OCO2,69*,0.2,78*,0.3
CC(NC(=O)c1ccco1)C(c1cccs1)N1CCOCC1 (stereo not drawn),33,0.4,64*,0.7
CC(C)CC(=O)NC(=S)Nc1ccc(NC(=O)c2cccs2)cc1,12,0.9,6,0.9
CC1=C(C(=O)OCc2ccccc2)C(c2cccnc2)c2c(n(C)c(=O)n(C)c2=O)N1 (stereo not drawn),60*,0.1,94*,0.4
SMILES,CYP2C9 inh,CYP2C19 act,CYP2C19 inhib,CYP2C9 act
CCN1CCN(CCCOc2ccc(-c3ccccc3)cc2)CC1,-13,1.1,-13,1.1
CC(=O)c1cccc(NS(=O)(=O)c2ccc(N/C=C\C(=O)c3ccc(C)cc3)cc2)c1,65*,0.8,15,0.4
CC(C)(C)OC(=O)NCCCCCc1nnc(SCC(=O)Nc2cccc(Cl)c2)o1,90*,0.1,93*,0.1
CN(CC(=O)O)Cc1nc2ccccc2[nH]1,5,1,5,1
CCNC(=O)CC1C(=O)N(c2ccc(F)cc2)C(=O)N1CCC(C)C (stereo not drawn),-5,0.9,11,1
CN(c1ccc(C(=O)O)cc1)S(=O)(=O)c1ccc(Cl)cc1,-8,1.1,-7,1.1
Cc1ccccc1OCCOc1cccc(/C=N/NC(=O)Cc2nnc(N)s2)c1,5,1.1,-6,0.9
Cc1ccccc1C(=O)Oc1ccc(Sc2ccc(O)cc2)cc1,-21,0.9,7,1.2
